Source: PubChem BioAssay
Activity calls are given as the source filed them.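 The calls were made as follows, unless noted: active = compounds that lower viability of the colon cancer cells in the luminescence readout, with no numeric limit stated; inactive = the rest.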

Columns and labels:
[1] = Wnt pathway potentiators raising nuclear beta-catenin – imaging, WNT3A-conditioned medium, mouse C2C12, NPC library, primary screen (AID 1117326; in the data active = nuclear beta-catenin stimulation mostly above about 4.2%, no sharp cut-off; inactive = mostly below about 10%; also: reference of the scale not given here); settings: stronger effect = higher value
[2] = stimulators of insulin release from INS-1E, primary screen, cell-based, 5 mM glucose, NPC library (AID 1117329;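 active = compound raises insulin release from rat beta cells at 5 mM glucose, no numeric limit stated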; also: reference of the scale not given here); settings: rat INS-1E insulin secretion, at 10 µM, stronger effect = higher value
[3] = growth inhibition of GSK3B-pretreated HCT116 cells – cell-based, CellTiter-Glo, 0.2 to 20 µM (AID 1117336;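 active = compounds lowering colon cancer cell viability after pretreatment blocking the GSK3B kinase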); settings: HCT116 viability after GSK3B inhibitor, at 20 µM, stronger effect = higher value
[4] = inhibition of endothelial tube formation, primary screen, imaging, VEGF stimulated, CD31 staining, tube area, NPC library (AID 1117340;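 active = compound that reduces growth-factor-driven endothelial tube area in a mixed cell culture, no cutoff stated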); settings: VEGF-stimulated ADSC/ECFC co-culture, at 10 µM, stronger effect = higher value
[5] = GLP1 release stimulators, primary, NCI-H716, NPC library (AID 1117341;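 active = compound raises GLP1 secretion from the human gut endocrine cells, with no numeric limit stated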; also: reference of the scale not given here); settings: NCI-H716 cells, at 10 µM, stronger effect = higher value
[6] = HCT116 colon cancer cell growth inhibition, primary screen, CellTiter-Glo luminescence, NPC library (AID 1117342;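 active = compounds that lower survival of HCT116 colon cancer cells in the luminescence readout, no numeric limit stated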); settings: at 20 µM (top of the series)
[7] = reduced SW480 viability measured with CellTiter-Glo, NPC library, primary (AID 1117343); settings: CellTiter-Glo luminescence; at 20 µM (top of the series)
[8] = NPC library primary testing for decreased DLD-1 cell viability via CellTiter-Glo (AID 1117346;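 active = compounds that lower survival of DLD-1 colon cancer cells in the luminescence readout, no cutoff given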); settings: DLD-1 viability, CellTiter-Glo luminescence; at 20 µM (top of the series)

CC[C@@]1(O)C(=O)OCc2c1cc1n(c2=O)Cc2c-1nc1ccccc1c2/C=N/OC(C)(C)C
inactive: insulin secretion stimulation [2] 2.9% | GLP1 secretion stimulation [5] 14.3%
active: nuclear beta-catenin stimulation ([1]; at 10 µM) 38.7% | viability decrease [3] -17.1% | tube area decrease [4] 59.9% | inhibition of viability [6] 35% | viability decrease (inhibition) [7] 64.5% | viability decrease (inhibition) [8] 76.5%
59.7%: nuclear beta-catenin stimulation ([1]; stimulation, at 2 µM)

O=c1[nH]c2ccccc2c(=O)n1CCCl
active: viability decrease (inhibition) [7] 50.6%
1.4%: nuclear beta-catenin stimulation ([1]; stimulation, at 2 µM)
inactive: nuclear beta-catenin stimulation ([1]; at 10 µM) 3.3% | insulin secretion stimulation [2] 1.3% | viability decrease [3] 41.6% | tube area decrease [4] -18.9% | GLP1 secretion stimulation [5] 2.8% | inhibition of viability [6] 30.4% | viability decrease (inhibition) [8] 20.2%

Cn1cc(C(=O)[C@@H]2CCc3nc[nH]c3C2)c2ccccc21
inactive: nuclear beta-catenin stimulation ([1]; at 10 µM) 2.4% | insulin secretion stimulation [2] 5.1% | viability decrease [3] 2.2% | tube area decrease [4] 17.2% | GLP1 secretion stimulation [5] 0.6% | inhibition of viability [6] -2.5% | viability decrease (inhibition) [7] 11.2% | viability decrease (inhibition) [8] -4.05%
-0.1%: nuclear beta-catenin stimulation ([1]; stimulation, at 2 µM)

CCCCCCCCCCCCCCCC[N+](C)(C)Cc1ccccc1
0.7%: nuclear beta-catenin stimulation ([1]; stimulation, at 2 µM)
inactive: nuclear beta-catenin stimulation ([1]; at 10 µM) 38.6% | insulin secretion stimulation [2] 1% | GLP1 secretion stimulation [5] -4.3%
active: viability decrease [3] 99.3% | tube area decrease [4] 109% | inhibition of viability [6] 99.2% | viability decrease (inhibition) [7] 101% | viability decrease (inhibition) [8] 102%

O=S(c1cc(Cl)cc(Cl)c1O)c1cc(Cl)cc(Cl)c1O
inactive: nuclear beta-catenin stimulation ([1]; at 10 µM) -0.5% | insulin secretion stimulation [2] 4.7%
active: viability decrease [3] 110% | tube area decrease [4] 92.8% | GLP1 secretion stimulation [5] 27.8% | inhibition of viability [6] 112% | viability decrease (inhibition) [7] 126% | viability decrease (inhibition) [8] 101%
-1.3%: nuclear beta-catenin stimulation ([1]; stimulation, at 2 µM)

CCOc1cc(OCC)c(C(=O)CCC(=O)O)cc1OCC
inactive: nuclear beta-catenin stimulation ([1]; at 10 µM) -1.4% | insulin secretion stimulation [2] 0.5% | viability decrease [3] -11.3% | tube area decrease [4] 3.4% | GLP1 secretion stimulation [5] -1.3% | inhibition of viability [6] 11.4% | viability decrease (inhibition) [7] 0.4% | viability decrease (inhibition) [8] 3.7%
0.2%: nuclear beta-catenin stimulation ([1]; stimulation, at 2 µM)

O=C(c1ccco1)N1CCNCC1
-0.4%: nuclear beta-catenin stimulation ([1]; stimulation, at 2 µM)
inactive: nuclear beta-catenin stimulation ([1]; at 10 µM) 4.5% | insulin secretion stimulation [2] 0.1% | viability decrease [3] -3.6% | tube area decrease [4] -16.6% | GLP1 secretion stimulation [5] -0.5% | inhibition of viability [6] -8.9% | viability decrease (inhibition) [7] -21.1% | viability decrease (inhibition) [8] 5.4%

CN[C@@H]1[C@H](O)[C@H](O[C@@H]2[C@H](O)[C@@H](O[C@H]3O[C@H]([C@@H](C)NC)CC[C@H]3N)[C@@H](N)C[C@H]2N)OC[C@]1(C)O
-0.4%: nuclear beta-catenin stimulation ([1]; stimulation, at 2 µM)
inactive: nuclear beta-catenin stimulation ([1]; at 10 µM) -0.1% | insulin secretion stimulation [2] 1.1% | viability decrease [3] 7.9% | tube area decrease [4] 0.9% | GLP1 secretion stimulation [5] 2.8% | inhibition of viability [6] 6.73% | viability decrease (inhibition) [7] 29.9% | viability decrease (inhibition) [8] -5.6%

O=C(O)c1cn(C2CC2)c2cc(Cl)c(F)cc2c1=O
active: viability decrease [3] 55.5%
inactive: nuclear beta-catenin stimulation ([1]; at 10 µM) 0% | insulin secretion stimulation [2] 2.05% | tube area decrease [4] -14.6% | GLP1 secretion stimulation [5] -3.9% | inhibition of viability [6] 42.5% | viability decrease (inhibition) [7] -3.8% | viability decrease (inhibition) [8] -3.8%
-1.8%: nuclear beta-catenin stimulation ([1]; stimulation, at 2 µM)

CCCN(CCc1cccs1)[C@H]1CCc2c(O)cccc2C1
-2.2%: nuclear beta-catenin stimulation ([1]; stimulation, at 2 µM)
inactive: nuclear beta-catenin stimulation ([1]; at 10 µM) 0.6% | insulin secretion stimulation [2] 8.95% | viability decrease [3] 48.4% | tube area decrease [4] 0.6% | GLP1 secretion stimulation [5] 2.4% | viability decrease (inhibition) [7] 30.3% | viability decrease (inhibition) [8] 9.7%
active: inhibition of viability [6] 65.2%

CCN1CCN(C(=O)N[C@@H](C(=O)N[C@@H]2C(=O)N3[C@@H]2SC(C)(C)[C@H]3C(=O)O)c2ccccc2)C(=O)C1=O
0.9%: nuclear beta-catenin stimulation ([1]; stimulation, at 2 µM)
inactive: nuclear beta-catenin stimulation ([1]; at 10 µM) 0.2% | insulin secretion stimulation [2] -0.5% | viability decrease [3] -21.3% | tube area decrease [4] -12.7% | GLP1 secretion stimulation [5] -0.4% | inhibition of viability [6] 23.9% | viability decrease (inhibition) [7] 8.3% | viability decrease (inhibition) [8] -5.2%

CC(=O)c1cc2ccccc2s1
1.1%: nuclear beta-catenin stimulation ([1]; stimulation, at 2 µM)
inactive: nuclear beta-catenin stimulation ([1]; at 10 µM) 2.1% | insulin secretion stimulation [2] -1.3% | viability decrease [3] 32.7% | tube area decrease [4] -3.8% | GLP1 secretion stimulation [5] 0.1% | inhibition of viability [6] 31.2% | viability decrease (inhibition) [7] 32.8% | viability decrease (inhibition) [8] 26.6%

CCOC(=O)c1ccc(NC(=O)CN2CCCCC2)cc1
-1.8%: nuclear beta-catenin stimulation ([1]; stimulation, at 2 µM)
active: inhibition of viability [6] 50.7%
inactive: nuclear beta-catenin stimulation ([1]; at 10 µM) 0.5% | insulin secretion stimulation [2] 3.5% | viability decrease [3] 18.5% | tube area decrease [4] 0.1% | GLP1 secretion stimulation [5] 0.9% | viability decrease (inhibition) [7] 24.7% | viability decrease (inhibition) [8] 5.8%

CCCC(=O)OC[C@@H](OC(=O)CCC)[C@@H](OC(=O)CCC)[C@H](Cn1c2nc(=O)[nH]c(=O)c-2nc2cc(C)c(C)cc21)OC(=O)CCC
2.2%: nuclear beta-catenin stimulation ([1]; stimulation, at 2 µM)
inactive: nuclear beta-catenin stimulation ([1]; at 10 µM) -0.4% | insulin secretion stimulation [2] 1.9% | viability decrease [3] 39.1% | tube area decrease [4] 14.1% | GLP1 secretion stimulation [5] 2.6% | inhibition of viability [6] 11.7% | viability decrease (inhibition) [7] 25.5% | viability decrease (inhibition) [8] 24.5%
